Columns and labels:
Conditions in all cases: concentration: 1 μM,replicates: in singlicate; n = 1
MLK1 = tested on: T1, MLK1
T1 construct: gene MAP3K9

MLK2 = tested on: MLK2
MLK3 = tested on: MLK3
MRCKA = tested on: MRCKA
MRCKB = tested on: T2, MRCKB
T2 construct: gene CDC42BPB

MST1R = tested on: MST1R
MST1 = tested on: T3, MST1
T3 construct: gene STK4

MST2 = tested on: T4, MST2
T4 construct: gene STK3

MST3 = tested on: T5, MST3
T5 construct: gene STK24

MST4 = tested on: MST4
MTOR = tested on: MTOR
MUSK = tested on: MUSK
MYLK2 = tested on: MYLK2
MYLK4 = tested on: MYLK4
MYLK = tested on: MYLK
MYO3A = tested on: MYO3A
MYO3B = tested on: MYO3B
NDR1 = tested on: T6, NDR1
T6 construct: gene STK38

NDR2 = tested on: NDR2
NEK10 = tested on: NEK10
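Further: KINOMEscan kinase panel screen.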

Row | SMILES | %Inh (MLK1) | %Inh (MLK2) | %Inh (MLK3) | %Inh (MRCKA) | %Inh (MRCKB) | %Inh (MST1R) | %Inh (MST1) | %Inh (MST2) | %Inh (MST3) | %Inh (MST4) | %Inh (MTOR) | %Inh (MUSK) | %Inh (MYLK2) | %Inh (MYLK4) | %Inh (MYLK) | %Inh (MYO3A) | %Inh (MYO3B) | %Inh (NDR1) | %Inh (NDR2) | %Inh (NEK10)
1 | Cc1ccc(C(=O)Nc2ccc(Oc3ccc4nc(NC(=O)C5CC5)cn4c3)c(F)c2)c(=O)n1-c1ccccc1 | 80% | 92.4% | 13% | 0% | 0% | 100% | 47% | 100% | 5% | 0% | 0% | 99.8% | 0% | 0% | 15% | 0% | 4% | 8% | 0% | 0%
2 | c1ccc(Oc2ccc(Nc3ccnc4ccc(-c5ccccn5)cc34)cc2)cc1 [GW407034] | 1% | 3% | 5% | 2% | 9% | 0% | 0% | 0% | 4% | 0% | 15% | 15% | 12% | 4% | 14% | 10% | 0% | 0% | 0% | 2%
3 | Cc1ccc(Nc2ccnc(Nc3ccc4c(c3)CS(=O)(=O)C4)n2)cc1O.Cl [GW579362] | 94.2% | 100% | 89% | 9% | 0% | 81% | 19% | 60% | 29% | 25% | 30% | 53% | 32% | 87% | 27% | 15% | 0% | 28% | 0% | 16%
4 | O=C(Nc1ccc(Oc2ccc3nc(NC(=O)C4CC4)cn3n2)c(F)c1)c1cccn(-c2ccccc2)c1=O | 19% | 32% | 10% | 0% | 0% | 39% | 0% | 0% | 0% | 0% | 21% | 99.5% | 0% | 0% | 0% | 0% | 0% | 3% | 0% | 0%
5 | Cn1ccc2ncnc(Oc3ccc(NC(=O)Nc4cccc(C(F)(F)F)c4)c(Cl)c3)c21 | 53% | 12% | 2% | 3% | 21% | 33% | 16% | 24% | 18% | 0% | 33% | 94.6% | 21% | 5% | 3% | 0% | 22% | 17% | 0% | 0%
6 | Cc1ccc(CC(=O)N2CCc3cc(-c4cn(C)c5ncnc(N)c45)ccc32)cc1 [GSK2634758] | 15% | 17% | 24% | 0% | 9% | 39% | 94.9% | 58% | 56% | 35% | 32% | 0% | 87% | 0% | 0% | 0% | 9% | 18% | 8% | 0%
7 | CCN1CCN(CCCC(=O)Nc2n[nH]c3nc(-c4ccc(O)cc4)c(Br)cc23)CC1 [SB-731579] | 0% | 0% | 0% | 0% | 0% | 17% | 2% | 57% | 0% | 60% | 0% | 0% | 98.5% | 1% | 0% | 62% | 17% | 0% | 0% | 0%
8 | Cl.c1ccc(Oc2ccc(Nc3ccnc4cc(-c5ccc(CN6CCNCC6)o5)ccc34)cc2)nc1 [GW567142] | 0% | 0% | 0% | 0% | 0% | 39% | 0% | 31% | 8% | 0% | 0% | 0% | 0% | 8% | 1% | 7% | 0% | 10% | 4% | 3%
9 | Cn1ccc2ncnc(Oc3ccc(NC(=O)Nc4cncc(C(F)(F)F)c4)c(Cl)c3)c21 | 0% | 0% | 0% | 0% | 0% | 0% | 0% | 0% | 0% | 0% | 7% | 95% | 0% | 0% | 0% | 0% | 0% | 0% | 0% | 11%
10 | CN(c1ccc2c(c1)nc(NCc1ccc(F)cc1)n2C)c1ccnc(Nc2ccc(CS(C)(=O)=O)cc2)n1.Cl [GW813244] | 24% | 44% | 0% | 6% | 0% | 0% | 16% | 0% | 1% | 3% | 0% | 51% | 0% | 13% | 1% | 0% | 45% | 31% | 0% | 10%
11 | CN1CCN(CCCNc2nccc(-c3c(-c4ccc(F)cc4)nn4cc(C(N)=O)ccc34)n2)CC1 [GW622475] | 0% | 16% | 12% | 11% | 0% | 36% | 28% | 15% | 33% | 0% | 5% | 6% | 10% | 5% | 26% | 10% | 0% | 33% | 0% | 25%
12 | COC(=O)c1cccc(NC(=O)NC2CCN(c3ccnc(Nc4cc(OC)c(OC)c(OC)c4)n3)C2)c1 (centres unmarked) [GSK1379767] | 33% | 0% | 34% | 14% | 0% | 39% | 6% | 2% | 0% | 0% | 26% | 5% | 25% | 14% | 11% | 43% | 0% | 18% | 38% | 3%
13 | OCCn1cc(-c2cnc3nnn(Cc4ccc5ncccc5c4)c3n2)cn1 | 0% | 0% | 0% | 0% | 0% | 0% | 0% | 0% | 0% | 0% | 52% | 0% | 0% | 0% | 3% | 0% | 0% | 7% | 4% | 0%
14 | Cl.Cl.NC[C@H](CC1CCCCC1)NC(=O)c1ccc(-c2ccnc3[nH]ccc23)s1 [GSK1581428] | 5% | 0% | 0% | 97.1% | 99.1% | 26% | 0% | 0% | 9% | 55% | 14% | 61% | 62% | 99.9% | 66% | 0% | 0% | 95.8% | 79% | 17%
15 | COc1ccc(Nc2nccc(N3CCC(NC(=O)c4cccc(C#N)c4)C3)n2)cc1 (centres unmarked) [GSK1379730] | 1% | 0% | 22% | 0% | 0% | 29% | 19% | 0% | 0% | 0% | 10% | 5% | 0% | 0% | 0% | 0% | 0% | 0% | 0% | 28%
16 | CC(=O)c1c(-c2ccncc2)[nH]c(-c2ccncc2)c1C [GW493036] | 4% | 0% | 0% | 20% | 3% | 42% | 11% | 8% | 0% | 0% | 0% | 8% | 4% | 7% | 4% | 42% | 0% | 19% | 0% | 0%

Reference: publication PMC5540273 (PLoS ONE, 2017)
